Reference: the supplement of paper PMC6555819

Legend:
Experiment in all cases: PBM binding z-score (relative to random genomic background probes); higher = stronger binding; sequences stand for … in GC…GCGATTGACAGCGTAGAATGAAGG
[1] = tested on: PPARg:RXRa DBDmut IVT, anti-RXR (DBD mutation: RXRa K156A/R161A, NR concentration 270 nM, RXRa partner concentration 90 nM)
Method in brief: (§1)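 Custom Agilent 4×180K protein-binding microarrays carried double-stranded probes, each with a 34-nt variable region. These regions held direct-repeat seeds, single-nucleotide variants, half-site ablations and random human genomic background sequences. Ligand-free nuclear receptor dimers were incubated on the arrays for 1 h, antibodies against each partner (one per run) detected binding, and scanned fluorescence was regression-normalized. Binding z-scores take the random background probes as reference.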

[2] = tested on: PPARg:RXRa IVT, anti-PPARg (NR concentration 270 nM, RXRa partner concentration 90 nM)
Method in brief: as §1

[3] = tested on: PPARg DBDmut:RXRa IVT, anti-PPARg (DBD mutation: PPARg1 K132A/R137A, NR concentration 270 nM, RXRa partner concentration 90 nM)
Method in brief: as §1

[4] = tested on: PPARg DBDmut IVT, anti-PPARg (DBD mutation: PPARg1 K132A/R137A, NR concentration 270 nM)
Method in brief: as §1

[5] = tested on: PPARg homodimer (NR concentration 180 nM)
Method in brief: as §1

[6] = tested on: PXR:RXRa (NR concentration 270 nM, RXRa partner concentration 90 nM)
Method in brief: as §1

[7] = tested on: PXR homodimer (NR concentration 270 nM)
Method in brief: as §1

[8] = tested on: RARa:RXR (NR concentration 270 nM, RXRa partner concentration 90 nM)
Method in brief: as §1

[9] = tested on: RARa homodimer (NR concentration 270 nM)
Method in brief: as §1

[10] = tested on: RARb:RXRa (NR concentration 270 nM, RXRa partner concentration 90 nM)
Method in brief: as §1

Row | Sequence | PBM binding z-score [1] | PBM binding z-score [2] | PBM binding z-score [3] | PBM binding z-score [4] | PBM binding z-score [5] | PBM binding z-score [6] | PBM binding z-score [7] | PBM binding z-score [8] | PBM binding z-score [9] | PBM binding z-score [10]
1 | TAACCTAGGTCATTGGGCCAGTATAGTACGCATC | 4.7 | 5.03 | 1.2 | 0.368 | 1.68 | 2.09 | 0.379 | 2.92 | 0.714 | 3.88
2 | GATACAGGGTCAGCTAGAGGCCAGAGCATGGAAA | 1.04 | 2.15 | 0.0195 | -0.294 | 1.76 | 2.88 | -0.095 | 4.33 | -0.0795 | 4.16
3 | TCTTGTAGATCAACAGGAGGTTAAGGAAGATCGA | 1.4 | 0.448 | 1.51 | 0.495 | 0.156 | 0.485 | -0.267 | 0.702 | 0.0704 | 0.516
4 | TCTGCTAGGTCAACGACGGTCAGCTAATCTGCTA | 3.89 | 3.94 | 0.0425 | 0.346 | 0.772 | 2.08 | -0.714 | 2.4 | -1.12 | 4.13
5 | TCTAGTTGGTCAACGGTCACACACTCGAAATGCG | 2.4 | 2.99 | 0.499 | 0.932 | 1.48 | 0.697 | 0.127 | 0.78 | 1.23 | 2.31
6 | CGAACTAGGGCAAGGACAGTGAATCTCCGCACGC | 7 | 6.14 | 0.631 | -0.116 | -0.153 | -0.332 | -0.43 | -0.371 | -0.534 | 1.59
7 | TCATATAGGTAATACAGGTGAAAATCGGCATCTA | 3.9 | 3.09 | 1.52 | 1.47 | 1.22 | 0.9 | 0.486 | 1.46 | 1.89 | 0.59
8 | TGTCAAAGTTCAAAGGTACCGTAAGTATCCACAC | 0.615 | 4.3 | 1.2 | 0.655 | 1.97 | 5.17 | 3.76 | 4.94 | 0.937 | 4.89
9 | CCTACTGGGCCAAGGACATTGATCAGTCAAAGCA | 3.42 | 3.05 | -0.364 | -0.839 | -0.294 | -0.555 | -0.0775 | -0.237 | -0.533 | 0.145
10 | CCTACTGGGCCATTCAGTGGTCATTGATCATATG | 3.99 | 3.43 | -0.19 | -0.875 | -0.524 | -0.597 | -0.649 | -0.725 | -0.259 | 0.368
11 | TCTGCTAGGTCAACGATGGACAGCTAATCTGCTA | 3.88 | 4.29 | 1.56 | 0.358 | 1.08 | 1.32 | -0.751 | 2.01 | -0.131 | 3.97
12 | GGAACGAGGGCATTAGAGTTGATAGCATGGCGAT | 3.06 | 2.02 | -0.0353 | -0.143 | 0.508 | 3.02 | 0.854 | 0.328 | -0.0747 | 1.79
13 | TCGAGTAGGTTACCAAAGGGGCATTCAGCTTTCT | 3 | 2.74 | 0.155 | 0.119 | 0.4 | 0.735 | -0.508 | 0.81 | -0.941 | 1.37
14 | TCTAGCATGCCAGAGGGTCACTCAAGAGGTACGG | 0.74 | 0.403 | -0.182 | -1.1 | 0.757 | 1.74 | -0.449 | 2.86 | -0.513 | 2.11
15 | TAGCCTAGGTCATGGGCCAGTATTCCACGCGAAC | 1.55 | 3.11 | 0.483 | -0.959 | 1.79 | 1.75 | -0.956 | 2.95 | -0.638 | 3.78
16 | ATACCAAGGTGATCGTTAGGTCGTTGATACTAAC | 0.451 | 1.04 | 0.332 | 1.27 | 0.52 | 0.494 | 0.467 | 1.25 | 0.0968 | 0.816
17 | CCTAGCAGGCAAGGGTCACTCAAGCATTTCGCTT | 0.337 | 0.835 | -1.27 | -1.7 | 1.35 | 2.99 | -0.946 | 3.86 | -0.178 | 3.31
18 | AGAACGAGGGCACGCTGAGTGGATAGCAGAGTAG | 4.13 | 3.9 | 0.715 | 0.00545 | 0.149 | 0.143 | -0.338 | 0.776 | -0.364 | 2.42
19 | TCCTATAGGTAATACAGGTGAAAGTCGGCATCTA | 2.84 | 2.12 | 0.665 | 0.687 | 0.164 | 0.43 | -0.159 | 0.537 | 0.724 | 0.581
